Results as given in PubChem BioAssay AID624047 (National Center for Advancing Translational Sciences (NCATS), 2012).
Values without a mark were called inactive. The source made the active and inactive calls. Calls follow the shape of the dose curve; as a rule, active = well fitted inhibition curve with a large enough effect; inactive = flat fitted curve, though single readings scatter.

Target: Dual specificity protein kinase CLK1 (Homo sapiens) (UniProt P49759)
Assay: Reaction Biology data for inhibitors of CLK1: Probe SAR
Conditions: Reaction Biology CLK1 kinase assay, 10 uM ATP; series mostly up to 10 µM; activity change, negative = inhibition: at the top concentration
From the text: Alternative splicing of pre-mRNAs plays a major role in the regulation of eukaryotic gene expression. Alternative splicing is now thought to be one of the primary reasons for the complexity of higher organisms leading to an average of three protein isoforms per gene. Aberrant splicing can lead to a number of diseases and is known to play a role in rare genetic diseases such as progeria syndrome. Hutchinson-Gilford Progeria Syndrome (HGPS) is a pediatric premature aging disease caused by a spontaneous mutation in the lamin A/C (LMNA) gene due to a single point mutation in the lamin A gene effecting 1 in 4 million people. To identify both specific splicing modulators of the lamin A gene as well as general splicing modulators, a cell-based HTS assay was developed using a minigene reporter system (AIDs, 1459 & 1487). […] This AID summarizes the characterization of lead compounds in Clk1. NIH Molecular Libraries Probe Production Centers Network [MLPCN] NIH Chemical Genomics Center [NCGC] MLPCN Grant: MH084827 Assay Submitter (PI): Tom Misteli
Compound IC50s were determined at Reaction Biology (http://www.reactionbiology.com) with ten concentration points starting at 10 uM in the assay using a 3-fold dilution series. The control compound staurosporine was also tested in the 10-dose IC50 mode with the same 3-fold serial dilution, again starting at 10 uM. All kinase reactions were performed using 10 uM ATP in the assay. 100% activity was taken from kinase reactions with DMSO alone (the vehicle used for compound stock solutions).

Dual specificity protein kinase CLK1 (Homo sapiens), sequence (P49759 whole entry, looked up): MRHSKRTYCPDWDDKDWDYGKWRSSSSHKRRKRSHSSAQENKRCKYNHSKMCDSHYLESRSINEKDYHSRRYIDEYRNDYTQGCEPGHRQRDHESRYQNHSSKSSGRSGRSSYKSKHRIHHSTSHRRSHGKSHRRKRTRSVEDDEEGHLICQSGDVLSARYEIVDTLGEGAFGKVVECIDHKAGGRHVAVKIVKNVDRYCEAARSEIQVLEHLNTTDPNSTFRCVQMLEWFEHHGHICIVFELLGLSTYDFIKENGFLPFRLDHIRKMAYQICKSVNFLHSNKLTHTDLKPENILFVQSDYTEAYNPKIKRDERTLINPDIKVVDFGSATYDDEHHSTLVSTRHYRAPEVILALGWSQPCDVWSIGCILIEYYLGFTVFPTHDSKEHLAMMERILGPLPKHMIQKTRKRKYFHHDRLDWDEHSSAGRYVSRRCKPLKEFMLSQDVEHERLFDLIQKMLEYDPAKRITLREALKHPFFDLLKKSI

How did the Potency turn out when Clc1cc(Cl)cc(CNc2nccc(-c3ccc4c(c3)OCO4)n2)c1 was run?
The Potency was 1.9 nM (active).

Which Potency does the source give for Clc1ccc(CNc2nccc(-c3ccc4c(c3)OCCO4)n2)cc1Cl here?
Its Potency is 15.8 nM (active).

Which Potency does the source give for Cc1c(-c2ccnc(NCc3ccc(Cl)cc3)n2)sc(=O)n1C here?
The Potency was 74.8 nM (active).

Which Potency does the source give for c1cncc(CNc2nccc(-c3ccc4[nH]ncc4c3)n2)c1 here?
Its Potency is 72.8 nM (active).

For Clc1cc(Cl)cc(CNc2ncncc2-c2ccc3c(c2)OCO3)c1, which Potency is on record?
Its Potency is 68.4 nM (active).

How did the Potency turn out when c1cncc(CNc2ncncc2-c2ccc3c(c2)OCO3)c1 was run?
The Potency was 4800 nM (active).

For Clc1ccc(CNc2nccc(-c3ccc4cn[nH]c4c3)n2)cc1Cl, which Potency is on record?
Its Potency is 183 nM (active).

With Clc1ccc(CNc2ccnc(-c3ccc4c(c3)OCO4)n2)cc1Cl as the molecule, how does the “activity change, negative = inhibition” value read?
Its value is -25.3%.

Which Potency does the source give for FC(F)(F)c1cc(Br)cc(Nc2nccc(-c3ccc4c(c3)OCO4)n2)c1 here?
The Potency was 102 nM (active).

Which Potency does the source give for c1cncc(CNc2ccnc(-c3ccc4[nH]ncc4c3)n2)c1 here?
Its Potency is 964 nM (active).

With Brc1cc(Br)cc(CNc2nccc(-c3ccc4c(c3)OCO4)n2)c1 as the molecule, how does the Potency read?
Its Potency is 13 nM (active).

With COc1cccc(-c2ccnc(NCc3ccc(Cl)c(Cl)c3)n2)c1 as the molecule, how does the Potency read?
Its Potency is 5460 nM (active).

How did the Potency turn out when Clc1ccc(CNc2ncncc2-c2ccc3c(c2)OCO3)cc1 was run?
The Potency was 2370 nM (active).

How did the Potency turn out when COc1ccc(-c2ccnc(NCc3ccc(Cl)cc3)n2)cc1 was run?
Its Potency is 277 nM (active).

With Clc1ccc(CNc2nccc(-c3ccc4c(c3)OCO4)n2)cc1Cl as the molecule, how does the Potency read?
Its Potency is 8.3 nM (active).

With c1cc(-c2ccc3c(c2)OCO3)nc(Nc2ccc3c(c2)OCO3)n1 as the molecule, how does the Potency read?
The Potency was 180 nM (active).

Which Potency does the source give for Clc1ccc(CNc2ccnc(-c3ccc4[nH]ncc4c3)n2)cc1Cl here?
The Potency was 1780 nM (active).

Which Potency does the source give for Clc1ccc(CNc2nccc(-c3ccc4[nH]ncc4c3)n2)cc1Cl here?
The Potency was 41.5 nM (active).

Which Potency does the source give for Cc1nc(CNc2ncnc3ccc(-c4ccc5c(c4)OCO5)cc23)cs1 here?
Its Potency is 30.4 nM (active).

For Cc1c(-c2ccnc(NCc3cccnc3)n2)sc(=O)n1C, which Potency is on record?
Its Potency is 44.9 nM (active).

With c1cncc(CNc2nccc(-c3ccc4c(c3)OCO4)n2)c1 as the molecule, how does the Potency read?
The Potency was 11.3 nM (active).

Which Potency does the source give for Cc1nc(CN(C)c2ncnc3ccc(-c4ccc5c(c4)OCO5)cc23)cs1 here?
The Potency was 9.3 nM (active).

COc1ccc(-c2ccnc(NCc3ccc(Cl)c(Cl)c3)n2)cc1 was tested. Which Potency did it give?
Its Potency is 76.5 nM (active).

For O=[N+]([O-])c1cc(Nc2nccc(-c3ccc4c(c3)OCO4)n2)cc(C(F)(F)F)c1, which Potency is on record?
The Potency was 32.3 nM (active).

Which Potency does the source give for FC(F)(F)c1cccc(Nc2nccc(-c3ccc4c(c3)OCO4)n2)c1 here?
The Potency was 33.6 nM (active).

For COc1ccc(-c2ccnc(NCc3ccc(Cl)c(Cl)c3)n2)cc1OC, which “activity change, negative = inhibition” value is on record?
Its value is -39.5%.

With Brc1ccc(CNc2nccc(-c3ccc4c(c3)OCO4)n2)cc1Br as the molecule, how does the Potency read?
The Potency was 24.1 nM (active).

How did the Potency turn out when c1nc(NCC2CCCO2)c2cc(-c3ccc4c(c3)OCO4)ccc2n1 (stereo not drawn) was run?
Its Potency is 52.8 nM (active).

Which “activity change, negative = inhibition” value does the source give for COc1cccc(-c2ccnc(NCc3ccc(Cl)cc3)n2)c1 here?
The value was -49.7%.

For Cc1nc(CN(C)c2ncnc3ccc(-c4ccc5[nH]ncc5c4)cc23)cs1, which Potency is on record?
Its Potency is 47.5 nM (active).

Which Potency does the source give for c1cncc(CNc2ccnc(-c3ccc4cn[nH]c4c3)n2)c1 here?
The Potency was 1600 nM (active).

How did the Potency turn out when Clc1ccc(CNc2ncncc2-c2ccc3c(c2)OCO3)cc1Cl was run?
Its Potency is 626 nM (active).

With Clc1ccc(Nc2nccc(-c3ccc4c(c3)OCO4)n2)cc1 as the molecule, how does the Potency read?
Its Potency is 1260 nM (active).
